High-throughput results (PubChem)
NCOA3 inh: inhibits human SRC3 coactivator. Q9Y6Q9. HEK293 GAL4-SRC3 luciferase reporter, luminescence. inhibition, % at 3.6 µM. 360,000 compounds, 0.17% hits. AID 588352;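 active = inhibition above a per-campaign cutoff, the mean of all compounds plus 3 SD, cut at about 60% in these data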;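 note: 0% = DMSO-treated cells and 100% = gossypol-treated cells at 36 µM; higher means less SRC3-driven luciferase light from the GAL4 reporter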
EBV LMP1 NFkB: Epstein-Barr LMP1 NF-kappaB reporter inhibition. 350,000 compounds, 0.69% hits. inhibition, % at 12.5 µM. LMP1-induced NF-kappaB luciferase reporter cells, luminescence; in the data active = inhibition above about 41%;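 note: 0% = neutral control wells and 100% = reference inhibitor control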
Shn3 inh set2: Schnurri-3 reporter inhibition in Clone20 osteoblasts; inhibition, % at 12.5 µM; Clone20 osteoblast Shn3 3'UTR firefly luciferase, 24 h; AID 588674; 360,000 compounds, 0.52% hits;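 active = mean inhibition of at least 75% with every replicate also reaching 75%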;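 note: 0% = median of neutral control wells and 100% = pilot-screen positive control compound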
SRC2 inh: human SRC2 (NCOA2) inhibition. AID 651957. HEK293 GAL4-SRC2 luciferase reporter, luminescence. inhibition, % at 9 µM. 370,000 compounds, 0.17% hits. Q15596;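 active = inhibition above the mean inhibition of all tested compounds plus 3 SD, set per campaign, cut at about 52% in these data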;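 note: 0% = DMSO treated cells and 100% = cells given Gossypol at 36 µM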
NCOA1 inh: inhibits human SRC1 coactivator | Q15788 | HEK293 GAL4-SRC1 luciferase reporter, luminescence | inhibition, % at 3.6 µM | 360,000 compounds, 0.12% hits | AID 588354;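 active = inhibition above the campaign mean plus 3 SD, with each screening campaign given its own cutoff, cut at about 60% in these data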;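 note: 0% = DMSO treated cells and 100% = gossypol at 36 µM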
NR5A2 inv ag: NR5A2 inverse agonism in reporter assay | inhibition, % at 3.6 µM | O00482 | AID 602396 | HEK293T StAR-luciferase reporter, LRH-1 transfected, 24 h | 360,000 compounds, 0.13% hits;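 active = inhibition above the mean inhibition of all tested compounds plus 3 SD, cut at about 73% in these data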;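 note: 0% = DMSO wells and 100% = reporter-only cells lacking LRH-1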
Target sequence (O00482 whole entry, looked up): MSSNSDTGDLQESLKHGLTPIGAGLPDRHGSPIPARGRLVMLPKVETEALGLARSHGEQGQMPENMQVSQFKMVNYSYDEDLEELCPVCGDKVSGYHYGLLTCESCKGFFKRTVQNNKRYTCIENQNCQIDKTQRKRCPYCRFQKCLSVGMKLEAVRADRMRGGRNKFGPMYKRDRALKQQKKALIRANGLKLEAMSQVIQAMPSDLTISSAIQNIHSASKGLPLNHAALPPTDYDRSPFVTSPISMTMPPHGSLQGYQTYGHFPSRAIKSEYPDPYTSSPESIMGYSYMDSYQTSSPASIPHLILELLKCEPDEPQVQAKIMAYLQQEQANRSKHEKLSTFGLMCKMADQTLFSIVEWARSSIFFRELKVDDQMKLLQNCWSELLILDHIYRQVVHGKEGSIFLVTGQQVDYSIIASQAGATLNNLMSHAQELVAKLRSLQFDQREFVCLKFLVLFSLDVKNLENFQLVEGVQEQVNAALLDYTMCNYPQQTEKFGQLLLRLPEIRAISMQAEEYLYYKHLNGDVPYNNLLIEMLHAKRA
* = called active by the depositor; ? = inconclusive; nt = not tested or not shown. Sampled rows, rich in hits. Any-hit rate of the full collection: about 1.2%.

SMILES	NCOA3 inh	EBV LMP1 NFkB	Shn3 inh set2	SRC2 inh	NCOA1 inh	NR5A2 inv ag
CCCCNc1c(-c2ccc(OC)c(SC3CCCCC3)c2)nc2ccc(C)cn12	2	25	96*	21	7	30
CCCCCCCCN1C(=O)[C@@H](CC(=O)NCc2ccc(C)o2)C[C@@]2(C(=O)OC)C1=C[C@H](COCc1ccccc1)O[C@@H]2C	nt	nt	nt	15	nt	nt
CCCCCCCCN1C(=O)[C@H](CC(=O)NCCc2ccccc2OC)C[C@@]2(C(=O)OC)CC(C)(C)CC=C12	nt	nt	nt	-4	nt	32
CN[C@H]1C[C@H]2c3[nH]c4c(-c5ccc6c(c5)OCO6)cccc4c3CCN2C[C@H]1[C@H](C)O	nt	nt	nt	7	nt	nt
COc1cccc(CNC(=O)[C@H]2CCCN2C(=O)[C@H]2CCCN2C(=O)c2ccccc2)c1	nt	nt	nt	7	nt	nt
CCC(O)(CCN1CCCCC1)c1ccccc1 (stereo unspecified)	8	-1	-3	5	-1	2
CCOc1ccc(/C=C/[N+](=O)[O-])c2ccccc12	2	75*	95*	nt	4	13
Cc1ccc(C=Nn2c(-c3n[nH]c4c3CCC4)n[nH]c2=S)o1	nt	nt	nt	15	nt	nt
O=C(C(=O)N1CCC(CNC(=O)c2cccs2)CC1)c1cc2ccccc2o1	nt	nt	nt	12	nt	nt
Cc1ccc(C(=O)C[n+]2cc(-c3ccc(C)cc3)n3c2CCCCC3)cc1	54	30	74	17	22	74*
COc1ccc(C(=O)N=c2nc3ccccn3s2)cc1	-54	64*	44	-26	-105	-156
COc1ccc(NC(=O)c2ccccn2)cc1OC	-49	3	-33	-20	-65	-99
O=C1NC(c2cccc(OCc3ccccc3)c2)Nc2ccccc21 (stereo unspecified)	-6	61*	-14	22	-15	-21
Cc1nnc(NC(=O)CSc2nnc(Cc3cccn3C)n2CCc2ccccc2)s1	14	66*	2	20	-13	-19
O=C(c1cc2ccccc2o1)N1CCN(S(=O)(=O)/C=C/c2ccccc2)CC1	12	6	35	15	-3	19
CC(=O)NC(CCS(C)(=O)=O)C(=O)Nc1c(F)cccc1F (stereo unspecified)	-9	72*	12	-18	-17	6
O=C(N/N=C/c1cc(Cl)ccc1O)C(=O)Nc1ccccc1OC(F)(F)C(F)F	68*	17	88*	-2	37	-13
Cc1ccc(S(=O)(=O)NC2c3cccc4cccc(c34)C2Sc2nc(C)cc(C)n2)cc1 (stereo unspecified)	9	-22	6	6	-1	-15
O=C1C=CC2C3C(=O)N(c4ccccc4)C(=O)C3C1N2Cc1ccccc1 (stereo unspecified)	13	23	?	75*	22	24
O=C1C(N2CCOCC2)=C(n2nnc3ccccc32)C(=O)c2ccccc21	25	65*	24	58*	-20	20
Cn1c(/C=N/Nc2nc3ccccc3[nH]2)nc2ccccc21	-92	-16	-90	-45	-178	-127
CNC1=C(N(C(C)=O)c2ccc(Br)cc2)C(=O)c2ccccc2C1=O	81*	25	78	46	81*	97*
CCOC(=O)c1c(-c2ccc(OC)cc2)csc1/N=C/C1=C(O)CCCC1=O	4	53*	-9	8	-11	-18
C=C1C(=O)O[C@H]2[C@H]1[C@H](OC(=O)/C(C)=C\C)C[C@]1(CO1)[C@@H]1[C@H](OC(C)=O)C=C(C)[C@]21O	-9	-7	-22	-30	-13	-4
COc1ccc(/C=C/c2nc3ccccc3n2C)cc1	27	54*	73	58*	6	-31
O=C(NCc1cccc(C(F)(F)F)c1)c1ccc(=O)[nH]c1	3	0	13	-23	-23	14
CCCn1cc(C(=O)Nc2ccc(Oc3cccnc3)cc2)c2ccccc21	nt	nt	nt	-9	nt	nt
COc1cc2cc(C(=O)Nc3ccc4c(c3)OCCO4)[nH]c2cc1OC	55	45*	27	40	54	46
C=CCN(c1ccc(C(=O)Nc2ccc3c(c2)OCO3)cc1)S(C)(=O)=O	3	-4	-3	-9	3	-12
